Measurements as given in paper PMC8384837, “Expanding the binding specificity for RNA recognition by a PUF domain”.

Key:
Test in all cases: yeast three-hybrid, YBZ-1, SC-Leu-His + 0.5 mM 3-AT, 4 days
Settings in all cases: tags: N-Gal4 AD-HA kept; label: inside an RPR1-promoter hybrid RNA with tandem MS2 sites; ssRNA
[1] = molecular target: PUM1 PUF domain R4-SPA (Homo sapiens, UniProt Q14671 828-1176, N971S;H972P;Q975A)
Procedure, shortened: (§1)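 Pumilio-1 PUF domain libraries, randomized at the three base-contacting residues of each repeat, were co-expressed with matching RNA elements from a centromeric plasmid in strain YBZ-1, which carries a LexA–MS2 coat fusion and a HIS3 reporter. Transformants grew for four days on SC-Leu (input) or on SC-Leu-His + 0.5 mM 3-AT (selection), and the repeat regions were PCR-amplified and Illumina-sequenced. The interaction score is the log change in variant frequency from input to selection. That logarithm is base 2, with a pseudocount of 1 where a variant was absent.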

[2] = molecular target: PUM1 PUF domain R5-RYS (Homo sapiens, UniProt Q14671 828-1176, C1007R;R1008Y;Q1011S)
Procedure, shortened: as §1

[3] = molecular target: PUM1 PUF domain R5-RFL (Homo sapiens, UniProt Q14671 828-1176, C1007R;R1008F;Q1011L)
Procedure, shortened: as §1

[4] = molecular target: PUM1 PUF domain R5-MKC (Homo sapiens, UniProt Q14671 828-1176, C1007M;R1008K;Q1011C)
Procedure, shortened: as §1

[5] = molecular target: PUM1 PUF domain R5-RAQ (Homo sapiens, UniProt Q14671 828-1176, C1007R;R1008A)
Procedure, shortened: as §1

[6] = molecular target: PUM1 PUF domain R3-TFF (Homo sapiens, UniProt Q14671 828-1176, C935T;R936F;Q939F)
Procedure, shortened: as §1

[7] = molecular target: PUM1 PUF domain R3-FYG (Homo sapiens, UniProt Q14671 828-1176, C935F;R936Y;Q939G)
Procedure, shortened: as §1

[8] = molecular target: PUM1 PUF domain R2-EWV (Homo sapiens, UniProt Q14671 828-1176, N899E;Y900W;Q903V)
Procedure, shortened: as §1

[9] = molecular target: PUM1 PUF domain R2-EWL (Homo sapiens, UniProt Q14671 828-1176, N899E;Y900W;Q903L)
Procedure, shortened: as §1

[10] = molecular target: PUM1 PUF domain R4-RFP (Homo sapiens, UniProt Q14671 828-1176, N971R;H972F;Q975P)
Procedure, shortened: as §1

[11] = molecular target: PUM1 PUF domain R5-KCL (Homo sapiens, UniProt Q14671 828-1176, C1007K;R1008C;Q1011L)
Procedure, shortened: as §1

[12] = molecular target: T1, PUM1 PUF domain R6-FRS (Homo sapiens, UniProt Q14671 828-1176, N1043F;Y1044R;Q1047S)
T1 sequence: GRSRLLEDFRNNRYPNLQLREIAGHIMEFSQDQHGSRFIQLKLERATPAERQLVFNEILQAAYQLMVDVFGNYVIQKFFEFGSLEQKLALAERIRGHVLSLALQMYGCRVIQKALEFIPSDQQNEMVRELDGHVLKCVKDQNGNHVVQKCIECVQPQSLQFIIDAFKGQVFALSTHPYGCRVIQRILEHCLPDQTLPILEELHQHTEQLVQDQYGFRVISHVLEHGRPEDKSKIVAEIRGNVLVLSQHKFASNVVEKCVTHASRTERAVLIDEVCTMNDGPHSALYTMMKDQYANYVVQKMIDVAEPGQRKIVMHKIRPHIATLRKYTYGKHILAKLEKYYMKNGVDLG
Procedure, shortened: as §1

[13] = molecular target: PUM1 PUF domain R5-MYR (Homo sapiens, UniProt Q14671 828-1176, C1007M;R1008Y;Q1011R)
Procedure, shortened: as §1

[14] = molecular target: PUM1 PUF domain R7-RVM (Homo sapiens, UniProt Q14671 828-1176, S1079R;N1080V;E1083M)
Procedure, shortened: as §1

[15] = molecular target: PUM1 PUF domain R7-KSG (Homo sapiens, UniProt Q14671 828-1176, S1079K;N1080S;E1083G)
Procedure, shortened: as §1

[16] = molecular target: PUM1 PUF domain R3-FCM (Homo sapiens, UniProt Q14671 828-1176, C935F;R936C;Q939M)
Procedure, shortened: as §1

[17] = molecular target: PUM1 PUF domain R1-VTW (Homo sapiens, UniProt Q14671 828-1176, S863V;R864T;Q867W)
Procedure, shortened: as §1

[18] = molecular target: PUM1 PUF domain R5-RKC (Homo sapiens, UniProt Q14671 828-1176, C1007R;R1008K;Q1011C)
Procedure, shortened: as §1

[19] = molecular target: PUM1 PUF domain R5-SSR (Homo sapiens, UniProt Q14671 828-1176, C1007S;R1008S;Q1011R)
Procedure, shortened: as §1

[20] = molecular target: PUM1 PUF domain R5-SPR (Homo sapiens, UniProt Q14671 828-1176, C1007S;R1008P;Q1011R)
Procedure, shortened: as §1

Sequence of PUM1 PUF domain R5-RFL (Q14671 828-1176 C1007R/R1008F/Q1011L): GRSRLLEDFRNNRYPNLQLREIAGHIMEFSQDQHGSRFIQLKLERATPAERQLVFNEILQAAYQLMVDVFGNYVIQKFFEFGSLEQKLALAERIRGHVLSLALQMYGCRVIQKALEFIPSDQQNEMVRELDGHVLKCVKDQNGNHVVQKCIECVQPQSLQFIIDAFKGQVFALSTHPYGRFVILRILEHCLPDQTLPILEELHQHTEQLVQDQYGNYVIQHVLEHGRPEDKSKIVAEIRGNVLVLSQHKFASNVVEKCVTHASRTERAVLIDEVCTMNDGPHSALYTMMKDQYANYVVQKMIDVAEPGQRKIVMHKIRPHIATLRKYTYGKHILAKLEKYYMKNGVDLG
Sequence of PUM1 PUF domain R4-SPA (Q14671 828-1176 N971S/H972P/Q975A): as the sequence (Q14671 828-1176 C1007R/R1008F/Q1011L) above, with N144S, H145P, Q148A, R180C, F181R, L184Q counted along it
Sequence of PUM1 PUF domain R5-RAQ (Q14671 828-1176 C1007R/R1008A): as the sequence (Q14671 828-1176 C1007R/R1008F/Q1011L) above, with F181A, L184Q counted along it
Sequence of PUM1 PUF domain R3-FYG (Q14671 828-1176 C935F/R936Y/Q939G): as the sequence (Q14671 828-1176 C1007R/R1008F/Q1011L) above, with C108F, R109Y, Q112G, R180C, F181R, L184Q counted along it
Sequence of PUM1 PUF domain R5-RYS (Q14671 828-1176 C1007R/R1008Y/Q1011S): as the sequence (Q14671 828-1176 C1007R/R1008F/Q1011L) above, with F181Y, L184S counted along it

“GGCUAGAACUAGUGGAUCCCCCGGCGCCCGGCGGCUCGAGCCCGGGUAAGUGUACAUAGUCUGCAUGCCGCCGGGCGCCAUGCCUGCAGGUCGACUCUAGAAAACAUG” was tested, and the binding signal [1] was 1.59 log2 enrichment (interaction score).
“GGCUAGAACUAGUGGAUCCCCCGGCGCCCGGCGGCUCGAGCCCGGGUAAGUGUUAAUAGUCUGCAUGCCGCCGGGCGCCAUGCCUGCAGGUCGACUCUAGAAAACAUG” was tested, and the binding signal [2] was 3.23 log2 enrichment (interaction score), the binding signal [3] was 4.97 log2 enrichment (interaction score) and the binding signal [4] was 2.53 log2 enrichment (interaction score). For the same sequence, the binding signal [5] was 4.06 log2 enrichment (interaction score).
With “GGCUAGAACUAGUGGAUCCCCCGGCGCCCGGCGGCUCGAGCCCGGGUAAGUGUAAUUAGUCUGCAUGCCGCCGGGCGCCAUGCCUGCAGGUCGACUCUAGAAAACAUG” the binding signal [6] was 1.36 log2 enrichment (interaction score) and the binding signal [7] was 5.45 log2 enrichment (interaction score).
“GGCUAGAACUAGUGGAUCCCCCGGCGCCCGGCGGCUCGAGCCCGGGUAAGUGUAAAAAGUCUGCAUGCCGCCGGGCGCCAUGCCUGCAGGUCGACUCUAGAAAACAUG” was tested, and the binding signal [8] was 5.9 log2 enrichment (interaction score) and the binding signal [9] was 6.51 log2 enrichment (interaction score).
“GGCUAGAACUAGUGGAUCCCCCGGCGCCCGGCGGCUCGAGCCCGGGUAAGUGUAAAUAGUCUGCAUGCCGCCGGGCGCCAUGCCUGCAGGUCGACUCUAGAAAACAUG” was tested, and the binding signal [2] was 3.42 log2 enrichment (interaction score), the binding signal [6] was 6.12 log2 enrichment (interaction score) and the binding signal [1] was 3.03 log2 enrichment (interaction score). For the same sequence, the binding signal [3] was 3.51 log2 enrichment (interaction score), the binding signal [5] was 1.44 log2 enrichment (interaction score) and the binding signal [10] was 6.66 log2 enrichment (interaction score). The binding signal [11] was 2.45 log2 enrichment (interaction score), the binding signal [7] was 4.62 log2 enrichment (interaction score) and the binding signal [12] was 2.9 log2 enrichment (interaction score). For the same sequence, the binding signal [13] was 2.55 log2 enrichment (interaction score).
“GGCUAGAACUAGUGGAUCCCCCGGCGCCCGGCGGCUCGAGCCCGGGUAAGUUUAAAUAGUCUGCAUGCCGCCGGGCGCCAUGCCUGCAGGUCGACUCUAGAAAACAUG” was tested, and the binding signal [14] was 2.72 log2 enrichment (interaction score) and the binding signal [15] was 2.37 log2 enrichment (interaction score).
In the case of “GGCUAGAACUAGUGGAUCCCCCGGCGCCCGGCGGCUCGAGCCCGGGUAAGUGUAAGUAGUCUGCAUGCCGCCGGGCGCCAUGCCUGCAGGUCGACUCUAGAAAACAUG”, the binding signal [7] is reported as 7.3 log2 enrichment (interaction score) and the binding signal [16] is reported as 4.3 log2 enrichment (interaction score).
With “GGCUAGAACUAGUGGAUCCCCCGGCGCCCGGCGGCUCGAGCCCGGGUAAGUGUAAAUUGUCUGCAUGCCGCCGGGCGCCAUGCCUGCAGGUCGACUCUAGAAAACAUG” the binding signal [17] was 3.57 log2 enrichment (interaction score).
“GGCUAGAACUAGUGGAUCCCCCGGCGCCCGGCGGCUCGAGCCCGGGUAAGUCUAAAUAGUCUGCAUGCCGCCGGGCGCCAUGCCUGCAGGUCGACUCUAGAAAACAUG” was tested, and the binding signal [15] was 0.94 log2 enrichment (interaction score).
For “GGCUAGAACUAGUGGAUCCCCCGGCGCCCGGCGGCUCGAGCCCGGGUAAGUGUAUAUAGUCUGCAUGCCGCCGGGCGCCAUGCCUGCAGGUCGACUCUAGAAAACAUG”, the binding signal [1] was 3.25 log2 enrichment (interaction score) and the binding signal [10] was 3.26 log2 enrichment (interaction score).
With “GGCUAGAACUAGUGGAUCCCCCGGCGCCCGGCGGCUCGAGCCCGGGUAAGUGUAAAGAGUCUGCAUGCCGCCGGGCGCCAUGCCUGCAGGUCGACUCUAGAAAACAUG” the binding signal [8] was 2.77 log2 enrichment (interaction score).
In the case of “GGCUAGAACUAGUGGAUCCCCCGGCGCCCGGCGGCUCGAGCCCGGGUAAGUGUCAAUAGUCUGCAUGCCGCCGGGCGCCAUGCCUGCAGGUCGACUCUAGAAAACAUG”, the binding signal [18] is reported as 3.84 log2 enrichment (interaction score), the binding signal [2] is reported as 5.4 log2 enrichment (interaction score) and the binding signal [3] is reported as 4.06 log2 enrichment (interaction score). The binding signal [19] was 6.53 log2 enrichment (interaction score), the binding signal [5] was 4.49 log2 enrichment (interaction score) and the binding signal [11] was 3.63 log2 enrichment (interaction score). The binding signal [20] was 5.38 log2 enrichment (interaction score).
